Data on 12 sequences can be found in publication PMC11006913.

Holding throughout (test): PBM; 200 nM protein, PBS
Common to all, as to conditions: dsDNA, one strand shown

Test [1] deals with T1, NKX2-4 (Homo sapiens, UniProt Q9H2Z4 175-261, P217L).
T1 sequence: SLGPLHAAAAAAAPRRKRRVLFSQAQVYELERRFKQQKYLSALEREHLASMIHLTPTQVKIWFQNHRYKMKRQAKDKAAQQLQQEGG

Test [2] addresses T2, NKX2-4 (Homo sapiens, UniProt Q9H2Z4 175-261, T231S).
T2 sequence: T1 sequence with L43P, T57S

For test [3], the target named is HOXC10 (Homo sapiens, UniProt Q9NYD6 254-340).
The target of test [4] is T3, NKX2-4 (Homo sapiens, UniProt Q9H2Z4 175-261).
T3 sequence: T1 sequence with L43P

Test [5] concerns the target HOXC10 (Homo sapiens, UniProt Q9NYD6 254-340, K271E).
In test [6] the target is T4, NKX2-4 (Homo sapiens, UniProt Q9H2Z4 175-261, R246Q).
T4 sequence: T1 sequence with L43P, R72Q

In the next test the target is PITX2 (Homo sapiens, UniProt Q99697 72-157).
A further test has as its target T5, NKX2-6 (Homo sapiens, UniProt A6NCS4 118-204, R150C).
T5 sequence: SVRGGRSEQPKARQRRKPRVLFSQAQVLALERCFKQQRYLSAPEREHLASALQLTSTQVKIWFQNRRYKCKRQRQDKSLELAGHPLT

Test [7] has as its target PRRX1 (Homo sapiens, UniProt P54821 80-166, F113S).
The target in test [8] is PRRX1 (Homo sapiens, UniProt P54821 80-166).
Test [9] addresses HOXB6 (Homo sapiens, UniProt P17509 132-218, K202E).
Test [10] has as its target HOXB6 (Homo sapiens, UniProt P17509 132-218).
The target of test [11] is HOXA2 (Homo sapiens, UniProt O43364 129-215, R185T).
Test [12] addresses HOXA2 (Homo sapiens, UniProt O43364 129-215, R185K).
The target of test [13] is HOXA2 (Homo sapiens, UniProt O43364 129-215, Y150S).
Test [14] addresses HOXA2 (Homo sapiens, UniProt O43364 129-215).
The target in test [15] is HOXD13 (Homo sapiens, UniProt P35453 263-343, T313R).
For test [16], the target named is HOXD13 (Homo sapiens, UniProt P35453 263-343).
Test [17] deals with HOXD13 (Homo sapiens, UniProt P35453 263-343, T313A).

Substitutions are numbered along the chain they refer to.

Chain of HOXD13 (Homo sapiens, UniProt P35453 263-343, T313A) (P35453 263-343 T313A): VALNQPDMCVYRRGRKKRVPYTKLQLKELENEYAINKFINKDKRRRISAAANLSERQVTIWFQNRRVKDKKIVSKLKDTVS
Chain of PRRX1 (Homo sapiens, UniProt P54821 80-166, F113S) (P54821 80-166 F113S): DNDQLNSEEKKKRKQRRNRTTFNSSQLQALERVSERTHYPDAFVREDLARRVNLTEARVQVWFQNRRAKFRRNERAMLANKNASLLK
Chain of HOXA2 (Homo sapiens, UniProt O43364 129-215, R185T) (O43364 129-215 R185T): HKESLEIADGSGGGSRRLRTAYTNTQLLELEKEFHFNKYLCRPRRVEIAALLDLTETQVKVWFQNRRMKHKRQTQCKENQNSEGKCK
Chain of PRRX1 (Homo sapiens, UniProt P54821 80-166) (P54821 80-166): as the sequence (P54821 80-166 F113S) above, with S34F counted along it
Chain of HOXA2 (Homo sapiens, UniProt O43364 129-215, R185K) (O43364 129-215 R185K): as the sequence (O43364 129-215 R185T) above, with T57K counted along it
Chain of HOXD13 (Homo sapiens, UniProt P35453 263-343, T313R) (P35453 263-343 T313R): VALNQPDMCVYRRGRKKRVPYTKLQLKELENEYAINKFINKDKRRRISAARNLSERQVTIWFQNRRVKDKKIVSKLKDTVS
Chain of HOXB6 (Homo sapiens, UniProt P17509 132-218) (P17509 132-218): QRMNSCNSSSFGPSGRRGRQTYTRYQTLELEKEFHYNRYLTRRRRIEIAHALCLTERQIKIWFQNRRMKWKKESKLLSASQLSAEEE
Chain of HOXB6 (Homo sapiens, UniProt P17509 132-218, K202E) (P17509 132-218 K202E): as the sequence (P17509 132-218) above, with K71E counted along it
Chain of HOXC10 (Homo sapiens, UniProt Q9NYD6 254-340) (Q9NYD6 254-340): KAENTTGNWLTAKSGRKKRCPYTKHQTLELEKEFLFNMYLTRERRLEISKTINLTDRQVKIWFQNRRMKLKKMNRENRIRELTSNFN
Chain of HOXA2 (Homo sapiens, UniProt O43364 129-215, Y150S) (O43364 129-215 Y150S): as the sequence (O43364 129-215 R185T) above, with Y22S, T57R counted along it
Chain of HOXC10 (Homo sapiens, UniProt Q9NYD6 254-340, K271E) (Q9NYD6 254-340 K271E): as the sequence (Q9NYD6 254-340) above, with K18E counted along it
Chain of HOXD13 (Homo sapiens, UniProt P35453 263-343) (P35453 263-343): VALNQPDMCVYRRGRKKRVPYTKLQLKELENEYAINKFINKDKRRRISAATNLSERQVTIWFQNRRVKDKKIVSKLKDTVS
Chain of HOXA2 (Homo sapiens, UniProt O43364 129-215) (O43364 129-215): as the sequence (O43364 129-215 R185T) above, with T57R counted along it

Take CGTCGGGC: the binding signal was 9.35 upbm affinity estimate (log intensity, higher = more binding, comparable within an allelic series) with NKX2-4 [1]; 9.21 upbm affinity estimate (log intensity, higher = more binding, comparable within an allelic series) with NKX2-4 [2]; 10 upbm affinity estimate (log intensity, higher = more binding, comparable within an allelic series) in the test with HOXC10 [3]; 9.36 upbm affinity estimate (log intensity, higher = more binding, comparable within an allelic series) in the test with NKX2-4 [4]; 10.1 upbm affinity estimate (log intensity, higher = more binding, comparable within an allelic series) in the test with HOXC10 [5]; 9.37 upbm affinity estimate (log intensity, higher = more binding, comparable within an allelic series) with NKX2-4 [6].

With AGCGGCCA, the binding signal in the test with NKX2-4 [1] is 9.69 upbm affinity estimate (log intensity, higher = more binding, comparable within an allelic series); in the test with NKX2-4 [2] it was 9.47 upbm affinity estimate (log intensity, higher = more binding, comparable within an allelic series); with NKX2-4 [4], 9.64 upbm affinity estimate (log intensity, higher = more binding, comparable within an allelic series); with PITX2 it was 8.04 upbm affinity estimate (log intensity, higher = more binding, comparable within an allelic series); with NKX2-4 [6], 9.57 upbm affinity estimate (log intensity, higher = more binding, comparable within an allelic series).

For AAAGGCGG, the binding signal in the test with NKX2-4 [1] is 9.6 upbm affinity estimate (log intensity, higher = more binding, comparable within an allelic series); in the test with NKX2-4 [2] it was 9.51 upbm affinity estimate (log intensity, higher = more binding, comparable within an allelic series); with NKX2-4 [4], 9.55 upbm affinity estimate (log intensity, higher = more binding, comparable within an allelic series); with NKX2-6 it was 9.54 upbm affinity estimate (log intensity, higher = more binding, comparable within an allelic series); in the test with NKX2-4 [6], 9.58 upbm affinity estimate (log intensity, higher = more binding, comparable within an allelic series).

On to CGAGCTAG, for which the binding signal with NKX2-4 [1] was 9.46 upbm affinity estimate (log intensity, higher = more binding, comparable within an allelic series); in the test with NKX2-4 [2], 9.32 upbm affinity estimate (log intensity, higher = more binding, comparable within an allelic series); in the test with PRRX1 [7], 9.63 upbm affinity estimate (log intensity, higher = more binding, comparable within an allelic series); with NKX2-4 [4], 9.31 upbm affinity estimate (log intensity, higher = more binding, comparable within an allelic series); in the test with NKX2-4 [6], 9.21 upbm affinity estimate (log intensity, higher = more binding, comparable within an allelic series); in the test with PRRX1 [8] it was 9.54 upbm affinity estimate (log intensity, higher = more binding, comparable within an allelic series).

Take ACCATTGA: the binding signal in the test with NKX2-4 [1] is 11.3 upbm affinity estimate (log intensity, higher = more binding, comparable within an allelic series); with NKX2-4 [2], 11.5 upbm affinity estimate (log intensity, higher = more binding, comparable within an allelic series); with NKX2-4 [4] it was 11.3 upbm affinity estimate (log intensity, higher = more binding, comparable within an allelic series); with HOXB6 [9], 9.55 upbm affinity estimate (log intensity, higher = more binding, comparable within an allelic series); in the test with NKX2-4 [6], 11.5 upbm affinity estimate (log intensity, higher = more binding, comparable within an allelic series); in the test with HOXB6 [10], 10.2 upbm affinity estimate (log intensity, higher = more binding, comparable within an allelic series).

For the sequence AGAGGGCT, the binding signal was 11.7 upbm affinity estimate (log intensity, higher = more binding, comparable within an allelic series) with NKX2-4 [1]; 11.9 upbm affinity estimate (log intensity, higher = more binding, comparable within an allelic series) with NKX2-4 [2]; 11.7 upbm affinity estimate (log intensity, higher = more binding, comparable within an allelic series) with NKX2-4 [4].

Consider TACTTCAA, for which the binding signal in the test with NKX2-4 [1] is 12.5 upbm affinity estimate (log intensity, higher = more binding, comparable within an allelic series); with NKX2-4 [2] it was 12.9 upbm affinity estimate (log intensity, higher = more binding, comparable within an allelic series); with NKX2-4 [4], 12.4 upbm affinity estimate (log intensity, higher = more binding, comparable within an allelic series); in the test with NKX2-4 [6] it was 13 upbm affinity estimate (log intensity, higher = more binding, comparable within an allelic series).

Regarding ACGTACTC, the binding signal with NKX2-4 [1] is 11.8 upbm affinity estimate (log intensity, higher = more binding, comparable within an allelic series); with NKX2-4 [2], 12 upbm affinity estimate (log intensity, higher = more binding, comparable within an allelic series); in the test with NKX2-4 [4], 11.7 upbm affinity estimate (log intensity, higher = more binding, comparable within an allelic series); with NKX2-4 [6], 11.9 upbm affinity estimate (log intensity, higher = more binding, comparable within an allelic series).

For ACTCCTCG, the binding signal in the test with NKX2-4 [1] was 11.6 upbm affinity estimate (log intensity, higher = more binding, comparable within an allelic series); with NKX2-4 [2], 11.8 upbm affinity estimate (log intensity, higher = more binding, comparable within an allelic series); with NKX2-4 [4] it was 11.5 upbm affinity estimate (log intensity, higher = more binding, comparable within an allelic series).

On to GCGTGCCC, for which the binding signal was 9.72 upbm affinity estimate (log intensity, higher = more binding, comparable within an allelic series) in the test with NKX2-4 [1]; 9.7 upbm affinity estimate (log intensity, higher = more binding, comparable within an allelic series) with NKX2-4 [2]; 9.77 upbm affinity estimate (log intensity, higher = more binding, comparable within an allelic series) with NKX2-4 [4]; 7.23 upbm affinity estimate (log intensity, higher = more binding, comparable within an allelic series) in the test with HOXA2 [11]; 10.3 upbm affinity estimate (log intensity, higher = more binding, comparable within an allelic series) with HOXA2 [12]; 9.73 upbm affinity estimate (log intensity, higher = more binding, comparable within an allelic series) in the test with NKX2-4 [6]. The binding signal is 10.3 upbm affinity estimate (log intensity, higher = more binding, comparable within an allelic series) with HOXA2 [13] and 7.4 upbm affinity estimate (log intensity, higher = more binding, comparable within an allelic series) in the test with HOXA2 [14].

As for CAAGTGCA, the binding signal was 12.1 upbm affinity estimate (log intensity, higher = more binding, comparable within an allelic series) in the test with NKX2-4 [1]; 12.5 upbm affinity estimate (log intensity, higher = more binding, comparable within an allelic series) in the test with NKX2-4 [2]; 12 upbm affinity estimate (log intensity, higher = more binding, comparable within an allelic series) in the test with NKX2-4 [4]; 11.4 upbm affinity estimate (log intensity, higher = more binding, comparable within an allelic series) with NKX2-6; 12.7 upbm affinity estimate (log intensity, higher = more binding, comparable within an allelic series) with NKX2-4 [6].

CGCCGCAG: the binding signal is 9.48 upbm affinity estimate (log intensity, higher = more binding, comparable within an allelic series) with NKX2-4 [1]; 9.2 upbm affinity estimate (log intensity, higher = more binding, comparable within an allelic series) with NKX2-4 [2]; 9.51 upbm affinity estimate (log intensity, higher = more binding, comparable within an allelic series) with NKX2-4 [4]; 9.57 upbm affinity estimate (log intensity, higher = more binding, comparable within an allelic series) in the test with HOXD13 [15]; 9.58 upbm affinity estimate (log intensity, higher = more binding, comparable within an allelic series) in the test with HOXD13 [16]; 9.58 upbm affinity estimate (log intensity, higher = more binding, comparable within an allelic series) with NKX2-4 [6]. The binding signal in the test with HOXD13 [17] was 9.63 upbm affinity estimate (log intensity, higher = more binding, comparable within an allelic series).
